Screens (PubChem)
Methyltransferases: Primary Screen for Target Class Profiling of Small Molecule Inhibitors of Methyltransferases; purified enzyme, MTase-Glo SAH luminescence; stronger effect = lower value; calls only at 40 µM; 25,000 compounds, 3.9% hits; call rule not given here
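Each enzyme was reacted with SAM and its substrate, with compounds tested once at 40 uM; SAH formed was read by MTase-Glo luminescence.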
Numbers without * were called inactive; i = inactive; + = active, no number; ! = a repeat was not active. The full list was thinned out, with hits kept by preference. % is set by controls: 0 for no effect and ±100 for the full control effect.

SMILES | Methyltransferases
COc1cc(C2Oc3c(OC)cc(CCCO)cc3C2CO)ccc1O (stereo not drawn) | +
O=C(NCCCCN1CCN(c2cccc(Cl)c2Cl)CC1)c1cc2ccccc2s1 | i
COc1ccc2c(c1)C(=O)N(CCc1ccc(S(=O)(=O)NC(=O)NC3CCCCC3)cc1)C(=O)C2(C)C | i
CCOC(=O)c1cccc(Nc2cc(C)nc3ccc(C)cc23)c1 | +
COc1ccc2c(OCc3nnc4ccc(-c5ccccc5)nn34)ccnc2c1 | i
COc1ccc(NC(=O)N2CCn3cccc3C2C)cc1 (stereo not drawn) | i
CC1CC(=O)[C@]2(O)C(C(=O)OCCc3ccc(O)cc3)=CO[C@@H](O[C@@H]3O[C@H](CO)[C@@H](O)[C@H](O)[C@H]3O)[C@H]12 (stereo partly drawn) | i
COc1ncccc1-c1cc2c(nc1OC)nc(CCc1ccccc1)n2C | i
COC(=O)COc1ccc2c(-c3ccccc3)cc(=O)oc2c1C | i
Cn1cc(-c2cnn3c(N)c(Br)c([C@@H]4CCCNC4)nc23)cn1 | +
COc1ccc2cc3n(c2c1)CC(C)(C(=O)NC1CCCC1)N(c1cccc(SC)c1)C3=O (stereo not drawn) | i
COC(=O)C1=COC(O[C@@H]2O[C@H](COC(=O)/C=C/c3ccc(O)cc3)[C@@H](O)[C@H](O)[C@H]2O)C2C(CO)=CCC12 (stereo partly drawn) | i
COC(=O)c1cc2n(n1)CC(C)(C(=O)NC1CCCCC1)N(c1cccc(SC)c1)C2=O (stereo not drawn) | i
COc1ccc(-c2nnc3n(CCc4ccccc4)c(=O)c4ccccc4n23)cc1OC | i
Cn1cc(-c2cnc3ccc4ccc(CS(=O)(=O)NCc5ccccn5)cc4c(=O)c3c2)cn1 | +
CC1(C)CC[C@]2(C(=O)O)CC[C@]3(C)C(=CCC4[C@@]5(C)C[C@@H](O)[C@H](O)C(C)(C)C5CC[C@]43C)[C@@H]2[C@@H]1O (stereo partly drawn) | i
CCc1ccc(CN2C(=O)c3ccc(-c4ccccc4)n3CC2(C)C(=O)NC2CCCCC2)cc1 (stereo not drawn) | i
CC1(C(=O)NC2CCCC2)Cn2c(ccc2-c2ccco2)C(=O)N1Cc1ccccc1Br (stereo not drawn) | i
CC/C=C\CCO[C@@H]1O[C@H](CO[C@@H]2OC[C@H](O)[C@H](O)[C@H]2O)[C@@H](O)[C@H](O)[C@H]1O | i
CC(C)CCNC(=O)C1(C)Cn2c(cc3ccccc32)C(=O)N1c1ccc(Cl)cc1 (stereo not drawn) | i
COc1ccc(CNc2nc3c(S(=O)(=O)c4ccc(C)cc4C)nnn3c3ccccc23)cc1 | i
COc1cccc(CNC(=O)Nc2cccc(-c3ccc(N4CCCCC4)nn3)c2)c1 | i
Cn1ccnc1CN1CCN(CC2(O)CNCCOC2)CC1 (stereo not drawn) | i
CC1(C(=O)NC2CCCCC2)Cn2c(cc3occc32)C(=O)N1Cc1cccc(Br)c1 (stereo not drawn) | i
CC1CCC(NC(=O)C2(C)Cn3c(nc4ccccc43)C(=O)N2CCN2CCOCC2)CC1 (stereo not drawn) | i
SMILES | Methyltransferases
Cc1c[nH]c2ncnc(N3CCC(CN)(C(=O)Nc4cccc(OC(=O)N(C)C)c4)CC3)c12 | +
CCCn1c(=O)c2ccc(C(=O)NC3CCCC3)cc2n2c(=O)n(C(C)C(=O)c3ccc(C)c(C)c3)nc12 (stereo not drawn) | i
Cc1cccc2c1O[C@H]1[C@H](CO)CN([S+](=O)([O-])c3cccs3)[C@@H]21 | i
C[C@@H]1O[C@@H](O[C@H]2[C@H](OC(=O)[C@]34CCC(C)(C)C[C@H]3C3=CCC5[C@@]6(C)C[C@H](O)[C@H](O[C@@H]7O[C@H](CO)[C@@H](O)[C@H](O)[C@H]7O)[C@@](C)(CO)C6[C@H](O)C[C@@]5(C)[C@]3(C)CC4)OC[C@H](O)[C@@H]2O)[C@H](O)[C@H](O)[C@H]1O[C@@H]1OC[C@@H](O)[C@H](O[C@@H]2OC[C@](O)(CO)[C@H]2O)[C@H]1O (stereo partly drawn) | i
Cc1csc(NC(=O)c2ccc(COc3cccc(Cl)c3)o2)n1 | i
C=C1C(O)CC2C(C(=O)O)=COC(OC3OC(CO)C(O)C(O)C3OC(=O)/C=C\c3ccc(O)cc3)C12 (stereo not drawn) | i
Cc1cccc(CNC(=O)CCn2ccc3cc(S(=O)(=O)N4CCCC4)ccc32)c1 | i
COc1ccccc1CNC(=O)C1c2c(n(C)c3ccccc23)SCC(=O)N1c1ccc(OC)c(OC)c1 (stereo not drawn) | i
Cc1noc2c(-c3cnn(C)c3)cc(-c3cccnc3)nc12 | i
CCc1nc2c(c(NCCn3nc(C)c(CC)c3C)n1)CCNCC2 | i
CN(c1ccccc1CNc1nc(Nc2ccc3c(c2)CC(=O)N3)ncc1C(F)(F)F)S(C)(=O)=O | +
COc1ccc2cc3n(c2c1)CC(C)(C(=O)NC1CCCCC1)N(CCN1CCOCC1)C3=O (stereo not drawn) | i
CC1CCCCC1NC(=O)C1(C)Cn2c(cc3sccc32)C(=O)N1C1CCCCCC1 (stereo not drawn) | i
CC(=O)N[C@@H](CS)C(=O)O | i
CCCCN1C(=O)c2cc(C(=O)Nc3ccc(C)c(F)c3)nn2CC1(C)C(=O)NC1CCCC1 (stereo not drawn) | i
O=c1c2ccccc2n2c(=O)n(Cc3ccc(Cl)cc3)nc2n1CCc1ccccc1 | i
O=C(c1ccco1)N1CCCCC1c1nc(C2CC2)n[nH]1 (stereo not drawn) | i
COc1cc(CO)ccc1O[C@@H]1O[C@H](CO)[C@@H](O)[C@H](O)[C@H]1O | i
COc1cc(OC)cc(C(=O)NCC2CCCN(Cc3cc4ccccc4o3)C2)c1 (stereo not drawn) | i
Cc1ccc(C(=O)Nc2ccc(S(=O)(=O)O)c3cc(S(=O)(=O)O)cc(S(=O)(=O)O)c23)cc1NC(=O)c1cccc(NC(=O)Nc2cccc(C(=O)Nc3cc(C(=O)Nc4ccc(S(=O)(=O)O)c5cc(S(=O)(=O)O)cc(S(=O)(=O)O)c45)ccc3C)c2)c1 | +
Cn1cccc1-c1noc(C2CCN(C(=O)CCn3cnc4ccccc43)C2)n1 (stereo not drawn) | i
CCN(Cc1ccccc1)C(=O)Cn1c(=O)n(C)c2cnc(-c3ccccc3)nc21 | i
COc1cc2nc(N3CCCCC3)nc(NC3CCN(Cc4ccccc4)CC3)c2cc1OC | +!
